According to the supplement of paper PMC12636033:
± gives the standard deviation of the averaged measurements. Over roughly 33,000 sequences, “E-score (rank enrichment, -0.5 to 0.5)” has its median near -0.0028; the highest 2% begin near 0.23. The full list was thinned out, with the highest values kept by preference.

Tested on: 2Sb-muMax20 (muMax20 with two 1,3-bis(methyl)benzene Cys staples, A13C/A17C and Q88C/A92C, C-terminal Lys)
Experiment: PBM 8-mer E-score (E-score (rank enrichment, -0.5 to 0.5)); higher = stronger preferential binding
Procedure: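 Protein binding microarray (universal PBM chip covering all 10-mers in fixed probe flanks) with chemically synthesized human Max(13-93) bHLH-LZ analogs (not full-length Max) bearing noncanonical residues (hArg, Tha, Aib, Nle at 65) and aromatic Cys staples. Read-out per 8-mer (and its reverse complement): E-score (rank-based enrichment, -0.5 to 0.5) and Z-score of median probe intensity.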

| Sequence | PBM 8-mer E-score |
| --- | --- |
| TGGAATAA | 0.0314 ± 0.022 |
| CCATCGAG | -0.0349 ± 0.043 |
| ATGTAGTA | 0.268 ± 0.012 |
| CAAGGGAA | -0.0769 ± 0.018 |
| AAACCTAC | 0.279 ± 0.06 |
| CTCGCCAG | -0.193 ± 0.077 |
| TATATGAA | 0.159 ± 0.022 |
| ACCCCCAA | -0.148 ± 0.053 |
| CAATCTAA | 0.0541 ± 0.078 |
| ATTCTTTG | 0.0288 ± 0.029 |
| CTGGGGAA | -0.106 ± 0.0058 |
| ATATGATG | 0.141 ± 0.0096 |
| CCAATTGA | 0.252 ± 0.0093 |
| ATCAGCTA | 0.00813 ± 0.027 |
| CTAATCAA | 0.277 ± 0.014 |
| GAAGCGAC | -0.0841 ± 0.007 |
| CAATACCC | 0.216 ± 0.021 |
| CATCCCCA | 0.141 ± 0.047 |
| AAGGCCCG | -0.159 ± 0.055 |
| CGCAAACG | -0.0619 ± 0.011 |
| ACTATAGG | -0.00711 ± 0.032 |
| AAGTATAA | 0.196 ± 0.052 |
| CTTTACGA | -0.11 ± 0.061 |
| ACATATGG | 0.15 ± 0.036 |
| ATTGTGTC | 0.0993 ± 0.063 |

| Sequence | PBM 8-mer E-score |
| --- | --- |
| AAAGGTAG | 0.176 ± 0.01 |
| AATTTGTA | 0.0698 ± 0.0044 |
| CATATGGC | 0.142 ± 0.035 |
| ATGCCGCA | 0.0568 ± 0.0082 |
| GAAAGGAA | 0.00148 ± 0.06 |
| CGCCCTCC | 0.0189 ± 0.097 |
| AACATTAC | 0.17 ± 0.015 |
| TCCCGCCA | -0.0896 ± 0.035 |
| AAGATGCA | 0.262 ± 0.023 |
| TACAATAA | 0.331 ± 0.05 |
| CATGGGTA | 0.053 ± 0.028 |
| AATATGGC | 0.221 ± 0.025 |
| AATTGGGA | 0.218 ± 0.012 |
| CCAGTAGA | -0.0423 ± 0.068 |
| ACCCTCCA | 0.0708 ± 0.031 |
| AAATAGAG | 0.114 ± 0.056 |
| ACGCATAG | -0.0652 ± 0.023 |
| ATTATAAC | 0.306 ± 0.0034 |
| ACCCATCA | 0.114 ± 0.044 |
| ACTGGCGA | -0.0221 ± 0.033 |
| AGTGGGAT | 0.293 ± 0.031 |
| ATGTAACG | 0.0488 ± 0.0084 |
| ATTGGGGA | 0.244 ± 0.0088 |
| CAACCTGA | -0.0727 ± 0.068 |
| GGATATTA | 0.128 ± 0.11 |

| Sequence | PBM 8-mer E-score |
| --- | --- |
| GGAATGCC | -0.081 ± 0.011 |
| CTTCTCGC | 0.0717 ± 0.022 |
| TTGTACAA | 0.29 ± 0.033 |
| CCGTATCG | -0.0355 ± 0.019 |
| AAATAGGC | 0.0499 ± 0.12 |
| CCAACGAC | -0.133 ± 0.023 |
| CATCCTAG | 0.0659 ± 0.037 |
| GACTATTA | -0.0384 ± 0.062 |
| GATAATAA | 0.191 ± 0.037 |
| ACAACAAG | 0.259 ± 0.0048 |
| CATCGCGA | 0.056 ± 0.036 |
| AACAACAC | 0.2764 ± 0.0019 |
| ATTCCCCC | -0.0763 ± 0.046 |
| ATATCGAT | 0.23 ± 0.013 |
| GCGACATA | -0.0543 ± 0.01 |
| GTATGAGA | 0.0453 ± 0.12 |
| CCCCCGGG | -0.43 ± 0.042 |
| ACCCAAAT | 0.277 ± 0.028 |
| ATGTAAGA | 0.104 ± 0.011 |
| GGGGTATA | 0.217 ± 0.071 |
| GGAGTAGA | 0.139 ± 0.0065 |
| AACAAAAA | 0.0552 ± 0.028 |
| ACGATAGG | 0.245 ± 0.015 |
| AATACGCA | 0.251 ± 0.0039 |
| GAATAGAC | 0.00351 ± 0.056 |

| Sequence | PBM 8-mer E-score |
| --- | --- |
| ACACGAGT | 0.248 ± 0.044 |
| CCTTGTTC | -0.00956 ± 0.048 |
| GGCCGGCC | -0.285 ± 0.0086 |
| CGCATGCC | 0.141 ± 0.064 |
| CATGTGCC | 0.161 ± 0.0077 |
| CAACCCCA | 0.294 ± 0.051 |
| CATACGTC | -0.00541 ± 0.00038 |
| GCTGCGCA | -0.147 ± 0.022 |
| AGAAACAT | 0.0919 ± 0.038 |
| CATTATGG | 0.0682 ± 0.009 |
| AAGGCACT | 0.0491 ± 0.026 |
| GTTAATGA | 0.148 ± 0.06 |
| GAGGACGA | -0.0985 ± 0.014 |
| CAATGGGA | 0.0389 ± 0.029 |
| ATATGAAC | 0.111 ± 0.0082 |
| ATACATTC | 0.32 ± 0.023 |
| GCGGGACA | -0.0586 ± 0.068 |
| ATGCTTCG | 0.00498 ± 0.0021 |
| ATAACACA | 0.236 ± 0.023 |
| CGTTAACC | 0.0325 ± 0.077 |
| CGGATGTA | -0.172 ± 0.005 |
| GATCATAA | 0.278 ± 0.0031 |
| ACTAATAC | 0.188 ± 0.061 |
| GGGGATTA | 0.278 ± 0.013 |
| AGTGGGTC | -0.178 ± 0.017 |

| Sequence | PBM 8-mer E-score |
| --- | --- |
| CCTAATTA | 0.0703 ± 0.012 |
| CTATTCAC | -0.0182 ± 0.015 |
| CGTATAAG | 0.0878 ± 0.037 |
| AGAGCCAT | -0.0498 ± 0.022 |
| AGTTAACA | 0.138 ± 0.09 |
| ATAAAAAT | 0.136 ± 0.028 |
| CTATAATA | 0.0375 ± 0.0029 |
| GGTGGGGA | 0.302 ± 0.032 |
| AGACAATC | 0.113 ± 0.029 |
| ACACGTTA | 0.08518 ± 0.00069 |
| GTCTTCTA | 0.00543 ± 0.00074 |
| GCGAACCA | -0.037 ± 0.021 |
| CAGCCCCA | 0.166 ± 0.062 |
| CAGAGAGA | -0.0625 ± 0.011 |
| CTCAAGTC | 0.0478 ± 0.02 |
| AATTGTAA | 0.165 ± 0.011 |
| CTACTAAC | 0.271 ± 0.02 |
| CTGTATGC | 0.0233 ± 0.062 |
| AGGTAAAC | -0.0251 ± 0.11 |
| GCCTCCCA | -0.128 ± 0.085 |
| ATAAAGCG | 0.0637 ± 0.015 |
| CGTGCCCC | 0.0242 ± 0.014 |
| AAAAAACC | 0.143 ± 0.026 |
| GTAAGTTA | 0.0157 ± 0.033 |
| CCTCAGCC | -0.0948 ± 0.096 |

| Sequence | PBM 8-mer E-score |
| --- | --- |
| ATTGATTA | 0.0825 ± 0.032 |
| ACGTGAAA | 0.238 ± 0.035 |
| CATGTGGG | 0.193 ± 0.0078 |
| CAACATGA | 0.232 ± 0.044 |
| AGTTGGGG | 0.235 ± 0.015 |
| GGGCTTAA | 0.0764 ± 0.033 |
| CCTCCCGA | -0.19 ± 0.041 |
| ATTAGTTA | 0.233 ± 0.039 |
| ACCCATTA | 0.161 ± 0.015 |
| AGAGCGTA | 0.00302 ± 0.045 |
| TCCTGGCA | -0.0907 ± 0.03 |
| GATAATTA | 0.0844 ± 0.0069 |
| ATTTTACG | 0.126 ± 0.054 |
| TACATAAA | 0.242 ± 0.046 |
| CTTAATGA | 0.0296 ± 0.046 |
| AGTATCCG | -0.139 ± 0.029 |
| AAAATGCA | 0.127 ± 0.02 |
| CATTGGGC | -0.173 ± 0.044 |
| CCCGTGTC | -0.222 ± 0.044 |
| CTATCCCC | 0.121 ± 0.0091 |
| AAATAACG | 0.273 ± 0.017 |
| ACTATGCC | 0.101 ± 0.025 |
| AATTTATC | 0.18 ± 0.013 |
| GCTGTGCA | -0.0668 ± 0.075 |
| CGATATAC | 0.156 ± 0.025 |

| Sequence | PBM 8-mer E-score |
| --- | --- |
| CAAGTGTA | 0.231 ± 0.042 |
| ACTGTTTC | 0.0301 ± 0.064 |
| TGATTGCA | 0.2879 ± 0.0004 |
| TCTGTGCA | -0.0114 ± 0.085 |
| AAACCGTG | -0.0746 ± 0.026 |
| ATGGGATA | 0.145 ± 0.0055 |
| CGAACATA | 0.233 ± 0.037 |
| TAACCGTA | 0.179 ± 0.033 |
| CATAACCA | 0.16 ± 0.018 |
| ACGCGGCA | -0.1504 ± 0.0011 |
| CCGATGCC | -0.029 ± 0.062 |
| ATTATCCA | 0.0946 ± 0.055 |
| GCCATCAC | -0.154 ± 0.0083 |
| ATCAATTG | 0.257 ± 0.0066 |
| ACGTGCAA | 0.252 ± 0.037 |
| ACTCCCAA | 0.141 ± 0.025 |
| ACGGACTG | -0.167 ± 0.011 |
| GAAAGCAA | 0.0699 ± 0.014 |
| GAGTGGGA | -0.0417 ± 0.045 |
| CAAATCCA | 0.0168 ± 0.048 |
| AACCATAC | -0.0703 ± 0.11 |
| AATATTCT | 0.133 ± 0.011 |
